Data as given in PubChem BioAssay (NCI).
Compounds without any hit were thinned out: in the full panel of roughly 83,000, 20% have a hit.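 The endpoint reported here, percent growth, reads 100 for growth as untreated, 0 for no net growth and -100 for all cells dead.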 Values without a mark were called inactive. Calls of active or inactive are those of the source. Rule for the calls: active = growth percent below 10; inactive = the rest.

Experiments:
Assay in all cases: NCI-60 one-dose screen, 48 h (100 = growth as untreated, 0 = no growth, -100 = all killed)
[1] = test system: SR leukemia; conditions: 10 µM unless noted
[2] = test system: RPMI-8226 leukemia; conditions: 10 µM unless noted
[3] = test system: OVCAR-5 ovarian; conditions: 10 µM unless noted
[4] = test system: OVCAR-4 ovarian; conditions: 10 µM unless noted
[5] = test system: SK-OV-3 ovarian; conditions: 10 µM unless noted
[6] = test system: IGROV1 ovarian; conditions: 10 µM unless noted
[7] = test system: OVCAR-3 ovarian; conditions: 10 µM unless noted
[8] = test system: HS 578T breast; conditions: 10 µM
[9] = test system: NCI/ADR-RES ovarian; conditions: 10 µM unless noted
[10] = test system: T-47D breast; conditions: 10 µM unless noted
[11] = test system: BT-549 breast; conditions: 10 µM unless noted
[12] = test system: MDA-MB-435 melanoma; conditions: 10 µM unless noted
[13] = test system: SW-620 colon; conditions: 10 µM unless noted
[14] = test system: MCF7 breast; conditions: 10 µM unless noted
[15] = test system: HCT-116 colon; conditions: 10 µM unless noted
[16] = test system: HCC-2998 colon; conditions: 10 µM unless noted
[17] = test system: KM12 colon; conditions: 10 µM unless noted
[18] = test system: OVCAR-8 ovarian; conditions: 10 µM unless noted

| Structure (SMILES) | growth [1] | growth [2] | growth [3] | growth [4] | growth [5] | growth [6] | growth [7] | growth [8] | growth [9] | growth [10] | growth [11] | growth [12] | growth [13] | growth [14] | growth [15] | growth [16] | growth [17] | growth [18] |
| --- | --- | --- | --- | --- | --- | --- | --- | --- | --- | --- | --- | --- | --- | --- | --- | --- | --- | --- |
| CC[C@H](Nc1nc(C)nc(N)c1C#N)c1nc2cccc(NCc3ccc(C(=O)NO)cc3)c2c(=O)n1-c1ccccc1 | 0.66% (active) | 10.7% | 22.5% | 5.36% (active) | -16.2% (active) | 5.14% (active) | 4.73% (active) | 21.6% | 59.4% | 0.805% (active) | 36.6% | 16.8% | -31.5% (active) | 5.42% (active) | 3.59% (active) | 7.75% (active) | 13.3% |  |
| COc1cc2nccc(Oc3ccc(NC(=O)C4(C(=O)Nc5ccc(F)cc5)CC4)cc3)c2cc1Oc1ccc(N)cn1 | 11.9% | 48.5% | 40% | 29.9% | 61.3% | -24.1% (active) | 49.9% | 7.33% (active) | 73.8% | 5.99% (active) | 61.9% | 3.34% (active) | 36.8% | 9.52% (active) | 40.7% | 72% | 3.7% (active) |  |
| O=C1c2ccccc2C2N1CCC1CCc3ccccc3N12 (centres undefined) | 114% | 105% | 92% |  | 109% |  | 115% | 99.8% | 103% | 107% | 88.1% | 110% | 102% | 96.4% | 93.7% | 110% | 108% | 101% |
| COc1ccccc1/C=N\NC(=S)Nc1ccc(F)cc1 | 28.6% | 79.8% | 94.1% |  | 89.2% | 72.1% | 69.7% | 70.3% | 38.4% | 72.5% | 73.3% | 1.12% (active) | 37.5% | 60.5% | 68.7% | 66.5% | 51.4% | 78.7% |
| O=C1Cc2c([nH]c3ccc([N+](=O)[O-])cc23)-c2ccccc2N1 | -8.53% (active) | -22.1% (active) | 12.3% | 16.7% | 28.2% | -41.8% (active) | -14.4% (active) | 25.6% | 14.5% | 22.1% | 5.54% (active) | 16.2% | -3.84% (active) | 8.43% (active) | 4.3% (active) | -34.5% (active) | 4.23% (active) |  |
| CCCC(CCC)NCC(O)c1cc(-c2ccc(C(F)(F)F)cc2)nc(C(F)(F)F)c1 (centres undefined) | -61.4% (active) | -37.7% (active) | -37.9% (active) |  | 52.3% | -22.9% (active) | -83.1% (active) | -45.5% (active) | -53.9% (active) | -80.5% (active) | 48.2% | -48.1% (active) | -56.6% (active) | -85.1% (active) | -70.8% (active) |  | -85.4% (active) | -62.8% (active) |
| O=C1C(Cl)=C(N/N=c2/[nH][nH]/c(=N/NC3=C(Cl)C(=O)c4ccccc4C3=O)c3ccccc23)C(=O)c2ccccc21 | 19.7% | 33.8% | 119% | 78.5% | 73.6% | 59.6% | 66.2% | 37.4% | 66.1% | 15.3% | 83.1% | 102% | 60.6% | 54% | 61.8% | 93.9% | 18.5% |  |
| COc1cc(NCCCCC(C)N)c2nccc(C)c2c1 (centres undefined) | 98.7% | 75.2% | 81.6% |  | 93.3% | 71.3% | 73.5% | 80.2% | 100% | 48.1% | 94.5% | 106% | 93.3% | 4.24% (active) | 99.2% | 63.9% | 94.7% | 97% |
| CC1=C(C(=O)Nc2ccc(F)cc2)C(c2ccccc2)C2=C(CC(C)(C)CC2=O)N1 (centres undefined) |  | 41.3% | 90.7% | 58.7% | 97.2% | 84.3% | 70% | 82.5% | 79.7% | 63.6% | 91.1% | 90.3% | 89.7% | 67.1% | 73.6% | 103% | 84.5% | 73.3% |
| CC(=O)O[C@H]1[C@H](CC#CC#CC[C@@H]2C[C@]3(C)[C@H]4CC=C5[C@H]6[C@@H](C)[C@H](C)CC[C@]6(C(=O)NCCCCCCCCN)CC[C@@]5(C)[C@]4(C)CC[C@H]3C(C)(C)[C@H]2OC(C)=O)C[C@]2(C)[C@H]3CC=C4[C@H]5[C@@H](C)[C@H](C)CC[C@]5(C(=O)NCCCCCCCCN)CC[C@@]4(C)[C@]3(C)CC[C@H]2C1(C)C | 123% | 95.6% | 108% | 114% | 108% | 99.1% | 100% | 110% | 98.1% |  | 112% | 110% | 97.8% | 105% | 97.7% | 100% | 89.2% |  |
| FC(F)(F)c1ccc(/C=N/Nc2nnc3n2N=C(c2ccc(Cl)cc2)CS3)cc1 | 79.7% | 85.1% | 92.7% | 17.4% | 40.8% |  | 46.7% | 8.3% (active) | 47.4% | 65.5% | 58.2% | 70.8% | 77.6% | 61.2% | 32.8% | 98.7% | 76.9% |  |
| O=C(Nc1ccc(Cl)c(C(F)(F)F)c1)c1ccc(Nc2ccc(Cl)nn2)cc1 |  | 38.3% | 76.7% | 42.2% | 85.3% | 87.6% | 66.8% | 85.7% | 61.1% | 28.6% | 37.2% | 80.2% | 96.8% | 53% | 53.5% | 67.4% | 51.1% | 55.2% |
| CC1=C(C(=O)Nc2ccc(F)cc2)C(c2ccc(C)cc2)C2=C(CC(C)(C)CC2=O)N1 (centres undefined) |  | 99.2% | 93.1% | 90.8% | 100% | 104% | 92.7% | 77.4% | 89.9% | 85.2% | 97.2% | 94.9% | 81.9% | 91.1% | 96.3% | 107% | 102% | 98.3% |
| CC1=C(C(=O)Nc2ccc(F)cc2)C(c2ccc(Cl)cc2)C2=C(CC(C)(C)CC2=O)N1 (centres undefined) |  | 70% | 93.5% | 77.6% | 101% | 89.6% | 89.9% | 80.4% | 87.9% | 82.6% | 99.9% | 91.6% | 94.6% | 80.1% | 86.9% | 99.6% | 92.6% | 89.1% |
| O=C(CS)OCC(COC(=O)CS)(COC(=O)CS)COC(=O)CS | 38.6% | 90.6% | 104% | 83.6% | 103% | 94.4% | 109% |  | 74.3% | 89.1% | 108% | 78.8% | 107% | 75.9% | 79.6% | 92.2% | 67.5% |  |
| CN(C)c1ccc(/C=N/Nc2nnc3n2N=C(c2ccc(Cl)cc2)CS3)cc1 |  | 82.5% | 108% | 98.8% | 108% | 84.4% | 102% | 92% | 94% | 84.2% | 90.3% | 97.5% | 102% | 77.4% | 99% | 106% | 101% | 96.5% |
| Brc1ccccc1Cn1c(-c2cncs2)nc2ccccc21 |  | 43.3% | 70.8% | 72.4% | 92.2% | 86.9% | 86.6% | 69.5% | 83.5% | 72.2% | 85.4% | 110% | 88.4% | 98.9% | 73.3% | 92% | 76.7% | 79.2% |
| CCOC(=O)c1ccc(N(CCC(=O)O)C(C)=O)cc1 | 129% | 110% | 102% |  | 114% | 103% | 120% | 114% | 109% | 112% | 94.9% | 122% |  | 99.9% | 104% | 113% | 117% |  |
